# Records with an inconclusive call do not appear. Activity calls are given as the source filed them. The call rests on the fitted dose curve.
# Target: Atrial natriuretic peptide receptor 1 (Homo sapiens) (UniProt P16066)
# Experiment: Natriuretic polypeptide receptor (hNpr1) antagonism - Pilot CMLD screen (AID 1347052)
# Conditions: HEK293 hNpr1 GloSensor cGMP luminescence, ANP-stimulated; series mostly up to 9.22 µM
# Protocol: In order to identify small molecular compounds that inhibit the hNpr1 receptor we developed a high-throughput assay to measure inhibition of the guanylate cyclase activity of the receptor. cGMP production was measured using a circular permutated Firefly luciferase (FLuc) enzyme functionally linked to the cGMP binding domain of human phosphodiesterase 5 (GloSensor technology pGS-40F, (Fan, F. et al. 2008). The cGMP-sensor was expressed in human embryonic kidney 293 (HEK-293) cells and FLuc activity was measured after stimulation with hNrp agonist peptide. hNrp agonists activates the receptor's associated guanylyl cyclase (GC) domain producing cGMP which then binds to the GloSensor resulting in FLuc activation, the enzymatic activity of which can be measured as bioluminescence with addition of luciferin substrate.
# This assay was initially piloted by testing with a small library of specialty compounds.
# PROTOCOL TABLES (as described by Inglese J, Shamu CE and Guy RK. 2007)
# SEQUENCE No. (e.g., 1, 2, 3, etc.); […] (e.g., Cells, Incubation, Reagent, etc.); VALUE and DESCRIPTION.
# 1. Cells. Seed 1500 HEK293 cGMP-sensor cells expressing hNpr1 per well in 4uL into Greiner 1536-well white/solid bottom high base, tissue culture-treated plates.
# 2. Incubation. Incubate plated cells at 37C in 5% CO2, 95% RH overnight.
# 3. Reagent. Add 1uL per well GloSensor reagent from Promega (2% final concentration) or CO2 independent media vehicle control to respective columns of Greiner 1536-well plates.
# 4. Incubation. Incubate plated cells at room temperature for 2 h, protect from light.
# 5. Compounds. Library compounds and A-71915 control added at 23 nL per well, transferred by Pin Tool.
# 6. Incubation. Incubate plated cells for 30 min. at room temperature, protect from light.
# 7. Detector. GloSensor baseline pre-read luminescence measured using CCD-based camera (Viewlux).
# 8. Compound. Add 1uL of hNppA peptide to 0.1 nM final concentration to stimulate hNpr1 or CO2 independent media as vehicle control.
# 9. Incubation. Incubate treated cells at room temperature for 20 min., protect from light.
# 10. Detector. GloSensor post-hNppA luminescence measured using CCD-based camera (Viewlux).
# NOTES (numbers refer to Sequence numbers above)
# 1. HEK293 cells expressing hNpr1 and GIP/pGS-40F grown to 85-95% confluence (48-72 h) in T175 culture flasks (CO2 independent media supplemented with 10% FBS, 1% Pen/Strep antibiotics and 1 ug/mL puromycin). Trypsinize and harvest cells from T175 culture flasks and filter through 40 um cell strainer. Cells counted with Invitrogen Countess (30,000,000 - 50,000,000 cells/flask). Cells diluted to a final concentration of 375 cells/uL in CO2 independent media and a Millipore multidrop used to dispense 1500 cells per well (4uL/well) into 13 1536-well Greiner White/Solid bottom, high base tissue-culture treated (TC) plates and one Aurora 1536-well Black/Clear bottom, low base, TC plate (for visual inspection of cell health throughout the duration of the assay).
# 2. Cells incubated overnight at ambient temperature, 24 h. at 37C in 95% RH incubator protected from light, covered with metal lid with gas-exchange holes.
# 3. Prepare GloSensor Reagent (Promega): Reconstitute GloSensor luciferase substrate by adding 8.2mL Hepes buffer to 250mg substrate, mix well, protect from light and stored at -80C. Prepare a fresh 12% GloSensor solution in CO2 independent supplemented plating media (see above). Mix well and store at ambient temperature, protected from light. 1uL 12% GloSensor Luciferase Reagent added (2% final concentration) to respective columns of 13 x 1536-well Greiner plate with BioRaptr, 1uL CO2 independent plating media added to respective columns as vehicle control with BioRaptr.
# 4. Cells incubated for 2 h. at ambient temperature, protected from light with metal lid with gas-exchange holes.
# 5. A-71915 stock solution prepared (10 mM in DMSO). […]
# Sequence of Atrial natriuretic peptide receptor 1 (Homo sapiens) (P16066 whole entry, looked up): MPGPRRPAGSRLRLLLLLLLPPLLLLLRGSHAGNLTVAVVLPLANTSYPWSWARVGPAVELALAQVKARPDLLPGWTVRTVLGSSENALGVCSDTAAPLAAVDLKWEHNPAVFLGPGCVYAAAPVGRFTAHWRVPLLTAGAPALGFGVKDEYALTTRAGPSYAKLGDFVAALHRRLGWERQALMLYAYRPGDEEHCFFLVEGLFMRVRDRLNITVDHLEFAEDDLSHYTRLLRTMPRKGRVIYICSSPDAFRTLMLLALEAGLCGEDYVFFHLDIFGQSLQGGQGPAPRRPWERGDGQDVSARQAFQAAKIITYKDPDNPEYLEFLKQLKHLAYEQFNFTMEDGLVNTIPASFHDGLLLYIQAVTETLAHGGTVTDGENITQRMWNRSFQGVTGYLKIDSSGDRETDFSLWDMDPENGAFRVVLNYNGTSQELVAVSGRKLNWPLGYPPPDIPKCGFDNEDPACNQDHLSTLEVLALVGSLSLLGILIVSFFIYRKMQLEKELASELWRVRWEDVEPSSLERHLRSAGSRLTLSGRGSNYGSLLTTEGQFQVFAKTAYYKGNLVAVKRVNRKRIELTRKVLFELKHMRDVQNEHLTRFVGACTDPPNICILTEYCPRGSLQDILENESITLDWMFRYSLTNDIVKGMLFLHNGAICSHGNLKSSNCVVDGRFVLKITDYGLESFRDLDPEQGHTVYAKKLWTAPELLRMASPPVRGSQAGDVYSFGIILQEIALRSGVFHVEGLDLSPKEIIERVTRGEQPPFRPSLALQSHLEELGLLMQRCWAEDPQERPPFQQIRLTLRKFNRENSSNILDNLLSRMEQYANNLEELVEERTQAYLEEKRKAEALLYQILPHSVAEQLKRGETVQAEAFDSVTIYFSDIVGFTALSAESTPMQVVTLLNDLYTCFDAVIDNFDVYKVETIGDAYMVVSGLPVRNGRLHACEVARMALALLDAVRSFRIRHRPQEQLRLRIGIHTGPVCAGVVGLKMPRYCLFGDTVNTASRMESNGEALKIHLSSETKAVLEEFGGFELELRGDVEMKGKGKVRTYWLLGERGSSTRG
row,SMILES,outcome
1,COC(=O)C1c2c(n(C)c3ccccc23)[C@H]2[C@@H](C)[C@H](OC)c3ccccc3[C@@H]12 (some centres not stated),inactive
2,COC(=O)C1=C2CCO[C@@H]2[C@H]2[C@@H](C)[C@H](OC)c3ccccc3[C@H]12,inactive
3,COC(=O)[C@]12C[C@@H]3CCN(C(=O)N[C@@H]1c1ccccc1)[C@@]32C,inactive
4,CC(=O)[C@]12C[C@]3(C)CCCN(C(=O)N[C@@H]1c1ccccc1)C32 (some centres not stated),inactive
5,COC(=O)[C@@]1(C=C2c3ccccc3[C@@H](OC)[C@@H]2C)[C@@H]2Oc3ccccc3[C@@H]21,inactive
6,COC(=O)[C@@]12Cc3ccccc3[C@H]1C[C@H](C)[C@@H](C)N2C(=O)C(F)(F)F,inactive
7,COC(=O)[C@@]1(C=C[C@@H](C)[C@H](OC)c2ccccc2Br)[C@@H]2Oc3ccccc3[C@@H]21,inactive
8,C=C(C)C(=O)CP(=O)(OCC)OCC,inactive
9,COC(=O)C1=C2CCO[C@H]2[C@@H]2[C@@H](C)[C@H](OC)c3ccccc3[C@@H]12,inactive
10,C=C1[C@@H]2CCN3C(=O)N[C@@H](c4ccccc4)[C@@]1(C(=O)OCC)C23 (some centres not stated),inactive
11,COC(=O)C12CC3=CCC4C(=O)N(c5ccccc5)C(=O)C4C3Cc3ccccc3[C@H]1CNC2=O (some centres not stated),inactive
12,CC(=O)[C@]12C[C@@H]3CCN(C(=O)N[C@@H]1c1ccccc1)[C@@]32C,inactive
13,COC(=O)C1=C2CCCO[C@H]2[C@@H]2[C@@H](C)[C@H](OC)c3ccccc3[C@@H]12,inactive
14,CCOC(=O)[C@@]12C3[C@@H](CCN3C(=O)N[C@@H]1c1ccccc1)[C@@H]2C (some centres not stated),inactive
15,CCOC(=O)[C@@]12[C@@H]3[C@@H](CCN3C(=O)N[C@H]1c1ccccc1)C2(C)C,inactive
16,COC(=O)C1=NN=C(C(=O)OC)[C@@]2(C)c3ccccc3NC12 (some centres not stated),inactive

row,SMILES,outcome
1,COC(=O)C1C2CC(C)C(c3ccccc32)N1C(=O)C(F)(F)F (configuration not stated),inactive
2,CCOC(=O)[C@]12C[C@@H]3CCN(C(=O)N(C(C)=O)[C@@H]1c1ccccc1)[C@@H]32,inactive
3,COC(=O)C1(C)C2CC(C)C(c3ccccc32)N1C(=O)C(F)(F)F (configuration not stated),inactive
4,CC(=O)[C@]12[C@H](c3ccccc3)[C@@H]3CCN(C(=O)N[C@H]1c1ccccc1)[C@@]32C,inactive
5,CCOC(=O)[C@]12C[C@@H]3OCCN(C(=O)N[C@@H]1c1ccccc1)[C@@H]32,inactive
6,COC(=O)[C@@H]1[C@@H](c2ccccc2)[C@H]2C(=O)c3c(OC)cc(OC)cc3O[C@@]12c1ccc(OC)cc1,inactive
7,CCOC(=O)[C@]12C[C@]3(C)CCN(C(=O)N[C@@H]1c1ccccc1)[C@@H]32,inactive
8,CCC[C@]12CCN3C(=O)N[C@@H](c4ccccc4)[C@](C(=O)OCC)(C1)[C@H]32,inactive
9,CC(=O)[C@]12C[C@@H]3CCCN(C(=O)N[C@@H]1c1ccccc1)[C@@H]32,inactive
10,COC(=O)C1=C[C@H]([C@@H](C)[C@H](OC)c2ccccc2Br)[C@H]2[C@H]1c1ccccc1N2C,inactive
11,CC(=O)[C@@]12C3[C@@H](CCN3C(=O)N[C@H]1c1ccccc1)[C@H]2c1ccccc1 (some centres not stated),inactive
12,CCOC(=O)[C@]12C[C@]3(OC)CCN(C(=O)N[C@@H]1c1ccccc1)[C@@H]32,inactive
13,COC(=O)[C@@]1(C=C2c3ccc(F)cc3[C@@H](OC)[C@@H]2C)[C@@H]2Oc3ccccc3[C@@H]21,inactive
14,COC(=O)[C@@]1(C=C2c3ccc(F)cc3[C@@H](OC)[C@@H]2C)[C@@H]2c3ccccc3O[C@@H]21,inactive
15,CO[C@@H]1c2ccccc2[C@H]2C(C(=O)O)c3c(n(C)c4ccccc34)[C@H]2[C@H]1C (some centres not stated),inactive
16,CCOC(=O)[C@]12C[C@]3(C)CCCN(C(=O)N[C@@H]1c1ccccc1)[C@@H]32,inactive

# Source: PubChem BioAssay (NCATS)
